Test results from PubChem BioAssay (Tox21).
Where “and” joins values, the source holds several entries; their conditions need not be identical. Identical values can stand only once. Records with an inconclusive call do not appear. Entries that show only a call come without a potency. A structure can be active in one record and inactive in another. Calls of active or inactive are those of the source. Unless noted, the call rests on the fitted dose curve.

Tests used:
[1] = Nuclear factor erythroid 2-related factor 2/antioxidant responsive element (Nrf2/ARE) small molecule agonists: qHTS cell viability counter screen in human keratinocytes (AID 1919968; active means well fitted cell-killing curve with a large enough effect in the repeat runs; further: nearly all actives have a fitted effect of over 55% in size; further: potency means the concentration at half of the fitted maximal effect)
Summary of the method: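 Seed 1,500 KeratinoSens cells per well, then incubate 5 h at 37 C/5% CO2. Add compounds in DMSO and incubate 23 h. Add CellTiter-Fluor, wait 1 h and read fluorescence.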

[2] = Nuclear factor erythroid 2-related factor 2/antioxidant responsive element (Nrf2/ARE) small molecule agonists: luciferase reporter gene qHTS assay in human keratinocytes (AID 1919969); further: nearly all actives have a fitted effect of over 35% in size; further: potency means the concentration at half of the fitted maximal effect
[3] = biological target: Gonadotropin-releasing hormone receptor (Homo sapiens) (UniProt P30968); assay: Human gonadotropin-releasing hormone receptor (GnRHR) small molecule agonists, calcium flux assay in GnRHR-HEK293 cells (AID 1920063); further: nearly all actives have a fitted effect of over 35% in size
Chain of Gonadotropin-releasing hormone receptor (Homo sapiens) (P30968 whole entry, looked up): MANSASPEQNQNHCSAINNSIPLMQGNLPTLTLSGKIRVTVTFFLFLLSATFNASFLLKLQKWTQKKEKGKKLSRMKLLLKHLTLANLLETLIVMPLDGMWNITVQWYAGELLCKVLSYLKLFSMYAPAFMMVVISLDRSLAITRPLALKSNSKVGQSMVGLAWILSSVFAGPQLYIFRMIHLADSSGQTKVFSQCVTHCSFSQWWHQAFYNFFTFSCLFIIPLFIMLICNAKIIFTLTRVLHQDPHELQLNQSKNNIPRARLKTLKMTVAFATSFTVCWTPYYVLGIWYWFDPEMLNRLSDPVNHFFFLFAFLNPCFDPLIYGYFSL
Summary of the method: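 Cells: HEK293 stably expressing human GnRHR. Steps: overnight (18 h) culture, 1 h calcium dye loading at 37 C, compound addition, kinetic fluorescence read at 480/540 nm. Each compound tested at 15 concentrations in triplicate.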

[4] = p53 small molecule agonists, cell-based qHTS assay with human liver microsomes (AID 1963577)
Summary of the method: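 Cells carrying a p53-responsive bla reporter were rested 5 h (37 C, 5% CO2) before compound transfer. Human liver microsomes plus NADPH, 0.5 mg/mL final apiece, supplied metabolism during the 16 h 37 C exposure.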

[5] = p53 small molecule agonists, cell-based qHTS assay with rat liver microsomes (AID 1963578)
Summary of the method: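 Fluorescence from a beta-lactamase reporter under a p53 response element was measured after cells had been incubated 16 h at 37 C with test compound and rat liver microsomes plus NADPH (0.5 mg/mL final each).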

[6] = p53 small molecule agonists, cell-based qHTS assay with human liver microsomes: qHTS cell viability counter screen (AID 1963579); further: nearly all actives have a fitted effect of over 45% in size; further: potency means the concentration at half of the fitted maximal effect
Summary of the method: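 Seed p53RE-bla cells at 4,000 per well; incubate 5 h at 37 C; add compound, human liver microsomes and NADPH; incubate 16 h at 37 C; add CellTiter-Glo; after 30 min at room temperature, read luminescence.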

[7] = p53 small molecule agonists, cell-based qHTS assay with rat liver microsomes: qHTS cell viability counter screen (AID 1963580); further: nearly all actives have a fitted effect of over 45% in size; further: potency means the concentration at half of the fitted maximal effect
Summary of the method: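 HCT-116 p53RE-bla, 4,000 cells/well, 5 h pre-incubation; cpd + rat liver microsomes 0.5 mg/mL + NADPH 0.5 mg/mL (final); 16 h, 37 C; CellTiter-Glo, 30 min RT; luminescence.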

[8] = p53 small molecule agonists, cell-based qHTS assay: qHTS cell viability counter screen (AID 1963581); further: nearly all actives have a fitted effect of over 45% in size
Summary of the method: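 Cells: HCT-116 with p53 response element-driven beta-lactamase. Treatment: 16 h, 37 C, compounds in DMSO. Read: CellTiter-Glo luminescence after 30 min RT.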

[9] = p53 small molecule agonists, cell-based qHTS assay (AID 1963582; active means well fitted activation curve with a large enough effect in the signal ratio in the repeat runs, not every such curve was filed as active; the % refers to the signal ratio)
Summary of the method: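 Quantitative HTS in p53RE-bla cells: after a 5 h settling period, compounds delivered in DMSO were left on cells for 16 h at 37 C, and reporter induction was measured as fluorescence following 2 h substrate loading.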

[10] = cAMP Responsive Elements (CRE) small molecule agonists, cell-based qHTS assay (AID 1963590)
Summary of the method: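 Agonist mode qHTS in CRE-bla HEK 293T cells: compounds dosed from DMSO for 3 h at 37 C/5% CO2, followed by LiveBLAzer B/G FRET substrate for 2 h at room temperature.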

[11] = cAMP Responsive Elements (CRE) small molecule antagonists, cell-based qHTS assay (AID 1963591; active means well fitted inhibition curve with a large enough effect in the signal ratio in the repeat runs, not every such curve was filed as active; the % refers to the signal ratio)
Summary of the method: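 Antagonist mode: test compounds are co-incubated with the adenylyl cyclase activator NKH477 (0.25 uM final) on CRE-bla HEK293T cells for 3 h at 37 °C, followed by LiveBLAzer substrate loading.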

[12] = biological target: Beta-2 adrenergic receptor (Homo sapiens) (UniProt P07550); assay: Adrenergic beta2 receptor (ADRB2) small molecule antagonists, cell-based qHTS assay (AID 1963592); further: series mostly up to about 92 µM; nearly all actives have a fitted effect of over 50% in size
Chain of Beta-2 adrenergic receptor (Homo sapiens) (P07550 whole entry, looked up): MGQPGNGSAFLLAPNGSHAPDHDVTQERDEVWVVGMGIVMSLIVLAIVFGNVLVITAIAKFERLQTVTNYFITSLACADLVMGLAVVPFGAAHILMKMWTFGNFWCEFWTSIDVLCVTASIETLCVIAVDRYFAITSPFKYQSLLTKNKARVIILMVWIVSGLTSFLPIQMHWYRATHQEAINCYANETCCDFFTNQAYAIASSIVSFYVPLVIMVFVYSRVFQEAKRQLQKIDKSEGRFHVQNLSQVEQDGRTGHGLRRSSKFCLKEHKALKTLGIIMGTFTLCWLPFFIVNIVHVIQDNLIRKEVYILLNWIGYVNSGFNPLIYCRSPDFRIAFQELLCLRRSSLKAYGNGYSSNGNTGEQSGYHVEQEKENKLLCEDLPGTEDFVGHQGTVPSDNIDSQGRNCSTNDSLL
Summary of the method: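 Cells (CHO, stable ADRB2 overexpression) incubated 18-20hr at 37C; compounds added from DMSO; agonist mix (1nM isoproterenol, 100uM IBMX, 25uM Ro-20-1724) added; 0.5hr RT; d2-cAMP and anti-cAMP-cryptate added; 1hr RT; 665/615 nm read.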

[13] = biological target: Beta-2 adrenergic receptor (Homo sapiens) (UniProt P07550); assay: Adrenergic beta2 receptor (ADRB2) small molecule agonists, cell-based qHTS assay (AID 1963593);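 further: CHO cells stably overexpressing human ADRB2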
Summary of the method: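 CHO cells stably over-expressing ADRB2 were plated overnight at 37C, then dosed with compounds plus a stimulation mix containing 100uM IBMX and 25uM Ro-20-1724 for 0.5hr at room temperature. cAMP was measured by HTRF competition, 1hr.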

[14] = biological target: D(2) dopamine receptor (Homo sapiens) (UniProt P14416); assay: Dopamine D2 receptor (DRD2) small molecule agonists, cell-based qHTS assay (AID 1963594); further: nearly all actives have a fitted effect of over 35% in size
Chain of D(2) dopamine receptor (Homo sapiens) (P14416 whole entry, looked up): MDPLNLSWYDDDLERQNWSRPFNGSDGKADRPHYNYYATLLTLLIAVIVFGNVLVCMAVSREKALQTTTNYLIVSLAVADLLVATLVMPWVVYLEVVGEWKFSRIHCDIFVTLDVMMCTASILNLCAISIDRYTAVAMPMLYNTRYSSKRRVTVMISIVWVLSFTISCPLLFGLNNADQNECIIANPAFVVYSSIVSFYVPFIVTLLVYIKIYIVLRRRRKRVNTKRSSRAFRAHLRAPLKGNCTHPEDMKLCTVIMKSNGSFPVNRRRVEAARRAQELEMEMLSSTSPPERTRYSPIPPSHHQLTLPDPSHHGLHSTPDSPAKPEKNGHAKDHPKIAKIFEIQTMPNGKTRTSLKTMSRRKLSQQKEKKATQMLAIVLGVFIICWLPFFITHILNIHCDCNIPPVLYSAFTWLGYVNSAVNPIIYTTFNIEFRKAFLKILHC
Summary of the method: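 cAMP accumulation in DRD2-HEK293 cells measured by HTRF after 1 h detection; compounds added 10 min before NKH477 (200nM […]) forskolin-analogue stimulation, 30 min at room temperature, with Ro20-1724 present at 0.1 mM final.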

[15] = biological target: D(2) dopamine receptor (Homo sapiens) (UniProt P14416); assay: Dopamine D2 receptor (DRD2) small molecule antagonists, cell-based qHTS assay (AID 1963595; active means well fitted inhibition curve with a large enough effect in the signal ratio in the repeat runs, with a control signal flat; the % refers to the signal ratio)
Summary of the method: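 DRD2-HEK293; 0.1 mM Ro20-1724; cpd 10 min RT; NKH477 200 nM + quinpirole 12 nM, 30 min RT; HTRF cAMP (cAMP-d2/anti-cAMP cryptate), 665/620 nm ratio after 1 h.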

[16] = biological target: 5-hydroxytryptamine receptor 2A (Homo sapiens) (UniProt P28223); assay: 5-hydroxytryptamine receptor 2A (HTR2A) small molecule antagonists, cell-based qHTS assay (AID 1963586); further: nearly all actives have a fitted effect of over 45% in size
Chain of 5-hydroxytryptamine receptor 2A (Homo sapiens) (P28223 whole entry, looked up): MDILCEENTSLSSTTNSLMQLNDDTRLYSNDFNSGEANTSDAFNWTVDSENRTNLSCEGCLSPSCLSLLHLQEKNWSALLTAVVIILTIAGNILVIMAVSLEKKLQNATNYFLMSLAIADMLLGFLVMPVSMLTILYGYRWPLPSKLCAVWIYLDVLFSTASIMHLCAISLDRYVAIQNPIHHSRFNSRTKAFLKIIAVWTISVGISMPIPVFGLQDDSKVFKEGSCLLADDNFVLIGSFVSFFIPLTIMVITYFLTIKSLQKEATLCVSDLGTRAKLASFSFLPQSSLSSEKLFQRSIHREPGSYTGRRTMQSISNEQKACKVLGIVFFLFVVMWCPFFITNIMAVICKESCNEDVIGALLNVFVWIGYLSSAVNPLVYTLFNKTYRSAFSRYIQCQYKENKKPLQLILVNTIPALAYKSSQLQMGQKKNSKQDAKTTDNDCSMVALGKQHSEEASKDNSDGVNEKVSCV
Summary of the method: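 Antagonist-mode intracellular calcium assay: DOI (4 nM) added after 5 min compound pre-incubation at room temperature to dye-loaded HTR2A-CHO cells. Fluorescence followed for 3 min, sampled every second.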

[17] = biological target: 5-hydroxytryptamine receptor 2A (Homo sapiens) (UniProt P28223); assay: 5-hydroxytryptamine receptor 2A (HTR2A) small molecule agonists, cell-based qHTS assay (AID 1963587); further: nearly all actives have a fitted effect of over 30% in size
Summary of the method: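 Kinetic calcium-flux fluorescence (2 min, 1 sec intervals) after compound addition in agonist mode. HTR2A-CHO cells were cultured 18 h, then dye-loaded 1 h at 37 C.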

[18] = biological target: Muscarinic acetylcholine receptor M1 (Homo sapiens) (UniProt P11229); assay: Cholinergic receptor muscarinic 1 (CHRM1) small molecule antagonists, cell-based qHTS assay (AID 1963588); further: nearly all actives have a fitted effect of over 40% in size; further: potency means the concentration at half of the fitted maximal effect
Chain of Muscarinic acetylcholine receptor M1 (Homo sapiens) (P11229 whole entry, looked up): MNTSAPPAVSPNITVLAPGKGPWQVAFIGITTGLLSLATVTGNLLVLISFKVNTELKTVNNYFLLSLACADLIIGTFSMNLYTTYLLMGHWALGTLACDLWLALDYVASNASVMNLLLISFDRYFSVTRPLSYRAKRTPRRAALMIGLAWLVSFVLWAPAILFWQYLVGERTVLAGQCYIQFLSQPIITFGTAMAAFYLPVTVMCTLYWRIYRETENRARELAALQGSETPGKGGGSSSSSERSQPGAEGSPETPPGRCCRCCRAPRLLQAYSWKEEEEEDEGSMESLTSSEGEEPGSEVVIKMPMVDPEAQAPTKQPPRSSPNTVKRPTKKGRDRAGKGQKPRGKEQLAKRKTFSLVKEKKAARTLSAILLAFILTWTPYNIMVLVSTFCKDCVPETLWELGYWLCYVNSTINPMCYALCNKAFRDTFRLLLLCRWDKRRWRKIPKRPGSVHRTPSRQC
Summary of the method: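 CHRM1-CHO calcium-flux assay, antagonist mode. Cells were seeded 18 h, dye-loaded 1 h at 37 C and given compound for 5 min at RT, then acetylcholine was added at 50nM. FDSS fluorescence was read 3 min; 15 concentrations, three runs.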

[19] = biological target: Muscarinic acetylcholine receptor M1 (Homo sapiens) (UniProt P11229); assay: Cholinergic receptor muscarinic 1 (CHRM1) small molecule agonists, cell-based qHTS assay (AID 1963589); further: nearly all actives have a fitted effect of over 35% in size
Summary of the method: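 Agonist-mode qHTS in CHO cells stably carrying human muscarinic M1. Intracellular calcium is tracked by fluorescence every second after compound transfer; each compound runs at 15 concentrations in three independent runs.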

| SMILES | Potency [1] | Potency [2] | Potency [3] | Potency [4] | Potency [5] | Potency [6] | Potency [7] | Potency [8] | Potency [9] | Potency [10] | Potency [11] | Potency [12] | Potency [13] | Potency [14] | Potency [15] | Potency [16] | Potency [17] | Potency [18] | Potency [19] |
| --- | --- | --- | --- | --- | --- | --- | --- | --- | --- | --- | --- | --- | --- | --- | --- | --- | --- | --- | --- |
| CC(C)Oc1ccc2c(=O)c(-c3ccccc3)coc2c1 | inactive | 376 nM (active) and 266 nM (active) | inactive | inactive | inactive | inactive | inactive | inactive | inactive | inactive | inactive | inactive | inactive | inactive | inactive | – | – | – | – |
| COC(=O)CCCCC(=O)O | inactive | inactive | inactive | inactive | – | inactive | inactive | inactive | inactive | inactive | inactive | inactive | inactive | inactive | inactive | inactive | inactive | inactive | inactive |
| CC(C)CCCC(C)CCCC(C)CCCCC(C)CCCC(C)CCCC(C)C (configuration not stated) | inactive | inactive | inactive | inactive | inactive | inactive | inactive | – | inactive | inactive | inactive | – | – | – | inactive | inactive | inactive | inactive | inactive |
| CCCCN(CCCC)CCCCCCN(CCCC)CCCC | inactive | inactive | inactive | inactive | inactive | inactive | – | inactive | – | inactive | inactive | inactive | – | inactive | inactive | inactive | inactive | inactive | inactive |
| CCCCCCCCC1CCC(=O)O1 (configuration not stated) | inactive | inactive | inactive | inactive | inactive | inactive | inactive | inactive | inactive | – | inactive | inactive | inactive | – | inactive | inactive | inactive | inactive | – |
| COc1ccc(N=[N+]([O-])c2ccc(OC)cc2)cc1 | inactive | inactive | inactive | inactive | inactive | inactive | – | inactive | inactive | inactive | inactive | inactive | – | inactive | inactive | inactive | inactive | inactive | inactive |
| CCCCCCCCCC/C=C/C#N | inactive | inactive | inactive | inactive | inactive | inactive | inactive | – | inactive | inactive | – | inactive | – | inactive | inactive | inactive | inactive | inactive | inactive |
| CCCCc1ccc(Cl)cc1 | inactive | inactive | inactive | inactive | inactive | inactive | inactive | inactive | inactive | – | inactive | – | – | inactive | inactive | inactive | – | inactive | inactive |
| OCCCCCCCl | inactive | inactive | inactive | inactive | inactive | – | inactive | inactive | inactive | inactive | inactive | inactive | – | – | inactive | inactive | inactive | inactive | inactive |
| C/C=C/C(=O)CCCC | inactive | inactive | inactive | inactive | – | inactive | inactive | inactive | – | inactive | inactive | inactive | – | inactive | inactive | – | – | inactive | inactive |
| C=CC(=O)NC(C)C | inactive | inactive | inactive | inactive | inactive | inactive | inactive | – | – | inactive | inactive | inactive | inactive | inactive | – | inactive | inactive | inactive | inactive |
| C1=CCC2CC=CC2C1 (configuration not stated) | inactive | inactive | inactive | inactive | – | inactive | inactive | inactive | inactive | inactive | inactive | inactive | – | inactive | inactive | inactive | inactive | 3.34 µM (active) | inactive |
| O=C(OC(=O)c1ccccc1)c1ccccc1 | inactive | inactive | inactive | – | inactive | inactive | inactive | inactive | inactive | inactive | inactive | inactive | inactive | inactive | inactive | inactive | inactive | inactive | inactive |
| O=C1NCCN1CCO | inactive | inactive | inactive | inactive | – | – | inactive | inactive | inactive | inactive | inactive | inactive | inactive | inactive | – | inactive | inactive | inactive | inactive |
| ON(Cc1ccccc1)Cc1ccccc1 | inactive | inactive | inactive | inactive | inactive | – | – | inactive | inactive | inactive | inactive | inactive | inactive | inactive | inactive | inactive | inactive | inactive | inactive |
| CSc1ccc2c(c1)N(CCC1CCCCN1C)c1ccccc1S2 (configuration not stated) | 24.2 µM (active) and 26.6 µM (active) | inactive | inactive | inactive | inactive | 45.6 µM (active) and inactive | 40.6 µM (active) and inactive | inactive | – | – | – | inactive | inactive | – | – | – | – | – | – |
